According to the supplement of paper PMC10849652:
The full data set covers some 7,900 targets. This sample favours those with a hit. About 0.6% of all pairs of compound and target were hits.

What was measured:
Assay in all cases: log2 fold change, soluble protein after heating vs DMSO (PISA); higher = thermal stabilisation; K562 cells, 10 uM, 30 min; active = over 0.2 and 3.5 SD of the protein, either way, in both replicates (recomputed)
[1] = compound: C1COCCN1CCN2C3=CC=CC=C3N=C2NC(=O)C4=CC(=CC=C4)[N+](=O)[O-] [IRAK-1-4 Inhibitor I]
Method in brief: (§1)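 K562 cells at 2×10^6 cells/mL were exposed to 10 μM compound for 30 min, then aliquots were heated for 3 min across 48°C-58°C, pooled, and extracted in PBS containing 0.5% NP-40 at 4°C. The supernatant after 21,000xg for 90 min was taken as soluble protein and measured by TMTpro 16plex LC-MS/MS with channel sums equalised. Thermal stability is reported relative to control samples, with values from duplicates. Fold changes are given on a log2 scale.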

[2] = compound: C=CC(=O)N1CCC[C@@H](n2nc(-c3ccc(Oc4ccccc4)cc3)c3c(N)ncnc32)C1 [ibrutinib]
Method in brief: as §1

[3] = compound: CC(=O)c1cnc2ccc(-c3cc(Cl)c(O)c(Cl)c3)nc2c1N[C@H]1CC[C@H](CN(C)C)CC1
Method in brief: as §1

[4] = compound: CC(C)(C)Cn1c(N)nc2ccc(-c3[nH]c(C(C)(C)C)nc3-c3ccc(F)cc3)nc21 [ralimetinib]
Method in brief: as §1

[5] = compound: CC(C)(O)CC(=O)NCCn1ccc2ncnc(Nc3ccc(Oc4cccc(C(F)(F)F)c4)c(Cl)c3)c21
Method in brief: as §1

[6] = compound: CC(C)C1=C2N=C(C=C(N2N=C1)NCC3=CC=CC=C3)NCCCCCCN
Method in brief: as §1

[7] = compound: CC(C)C[C@@H](C=O)NC(=O)[C@H](CC(C)C)NC(=O)[C@H](CC(C)C)NC(=O)OCc1ccccc1
Method in brief: as §1

[8] = compound: CC(C)N(C[C@H]1O[C@@H](n2cnc3c(N)ncnc32)[C@H](O)[C@@H]1O)[C@H]1C[C@@H](CCc2nc3cc(C(C)(C)C)ccc3[nH]2)C1 [pinometostat]
Method in brief: as §1

[9] = compound: CC1=C(C(CC(=O)N1)C2=CC=C(C=C2)C(F)(F)F)C(=O)NC3=C(C=C4C(=C3)C=NN4)F
Method in brief: as §1

[10] = compound: CC1=C(C2=C(C=C1)C(=O)C3=CC=CC=C3N2CCCN)C
Method in brief: as §1

Measured: log2 fold change

PRIM1 (UniProt P49642)
inactive: [1] -0.066 | [2] -0.035 | [3] 0.007 | [4] 0.048 | [5] -0.079 | [7] 0.046 | [8] 0.114 | [9] 0.026 | [10] -0.006
active: [6] -0.319

POMP (UniProt Q9Y244)
inactive: [1] 0.029 | [2] -0.002 | [3] -0.002 | [4] -0.022 | [5] -0.033 | [6] 0.009 | [7] -0.002 | [8] -0.023 | [9] 0.076 | [10] -0.053

PRKACA (UniProt P17612)
inactive: [1] 0.023 | [2] -0.011 | [3] -0.038 | [4] -0.01 | [5] 0.01 | [6] 0.008 | [7] 0.005 | [8] -0.06 | [9] -0.07 | [10] -0.034

PITRM1 isoform 2 (UniProt Q5JRX3)
inactive: [1] 0.045 | [2] -0.045 | [3] -0.046 | [5] -0.173 | [6] -0.026 | [7] 0.062 | [8] -0.042 | [9] -0.013 | [10] 0.006
active: [4] 0.239

PUF60 (UniProt Q9UHX1)
active: [3] -0.352 | [6] -0.235
inactive: [1] -0.11 | [2] -0.018 | [4] 0.049 | [5] -0.016 | [7] -0.003 | [8] -0.016 | [9] 0.001 | [10] 0.016

PXK (UniProt Q7Z7A4)
inactive: [1] 0.032 | [2] 0.042 | [3] -0.012 | [4] 0.1 | [5] -0.023 | [6] -0.201 | [7] 0.037 | [8] 0.012 | [9] -0.024 | [10] 0.057

PTRHD1 (UniProt Q6GMV3)
inactive: [1] 0.155 | [2] 0.004 | [3] -0.048 | [4] -0.049 | [5] -0.022 | [6] 0.139 | [7] -0.01 | [8] 0.003 | [9] 0.054 | [10] 0.184

PDCD6 (UniProt O75340)
Chain of UniProt O75340 (O75340 whole entry, looked up): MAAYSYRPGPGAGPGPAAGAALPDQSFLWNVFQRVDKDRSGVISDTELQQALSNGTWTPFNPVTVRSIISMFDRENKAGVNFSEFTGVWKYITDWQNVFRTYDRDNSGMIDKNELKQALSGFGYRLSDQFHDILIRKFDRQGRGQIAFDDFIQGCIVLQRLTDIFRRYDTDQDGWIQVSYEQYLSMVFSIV
inactive: [1] 0.021 | [2] -0.05 | [3] -0.029 | [4] -0.048 | [5] -0.097 | [6] -0.156 | [7] 0.018 | [8] 0.005 | [9] 0.014 | [10] -0.034

PARG (UniProt Q86W56)
inactive: [1] -0.047 | [2] -0.022 | [3] -0.124 | [4] 0.045 | [5] -0.075 | [6] -0.203 | [7] 0.043 | [8] 0.059 | [9] 0.001
active: [10] 0.331

POLR3K (UniProt Q9Y2Y1)
Chain of UniProt Q9Y2Y1 (Q9Y2Y1 whole entry, looked up): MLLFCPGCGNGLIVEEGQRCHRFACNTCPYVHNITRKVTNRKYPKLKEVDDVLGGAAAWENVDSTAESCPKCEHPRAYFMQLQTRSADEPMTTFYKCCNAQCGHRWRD
inactive: [1] 0.026 | [2] 0.044 | [3] -0.013 | [4] -0.084 | [5] -0.07 | [6] 0.124 | [7] 0.089 | [8] 0.043 | [9] 0.032 | [10] -0.039

PSMD6 (UniProt Q15008)
active: [7] -0.221
inactive: [1] -0.037 | [2] -0.036 | [3] 0.081 | [4] 0.087 | [5] 0.05 | [6] 0.038 | [8] 0.047 | [9] 0.028 | [10] 0.012

QRICH1 (UniProt Q2TAL8)
inactive: [1] -0.108 | [2] -0.024 | [3] 0.048 | [4] 0.055 | [5] -0.237 | [6] -0.321 | [7] 0.08 | [8] 0.026 | [9] 0.029 | [10] -0.08

PRPF31 (UniProt Q8WWY3)
inactive: [1] -0.066 | [2] -0.028 | [3] -0.3 | [4] 0.069 | [5] -0.144 | [6] -0.387 | [7] 0.004 | [8] 0 | [9] -0.016 | [10] -0.271

PSMB6 (UniProt P28072)
inactive: [1] -0.007 | [2] -0.025 | [3] 0.049 | [4] -0.045 | [5] 0.045 | [6] 0.129 | [8] -0.053 | [9] 0.046 | [10] 0
active: [7] 0.4

PDCD4 (UniProt Q53EL6)
Chain of UniProt Q53EL6 (Q53EL6 whole entry, looked up): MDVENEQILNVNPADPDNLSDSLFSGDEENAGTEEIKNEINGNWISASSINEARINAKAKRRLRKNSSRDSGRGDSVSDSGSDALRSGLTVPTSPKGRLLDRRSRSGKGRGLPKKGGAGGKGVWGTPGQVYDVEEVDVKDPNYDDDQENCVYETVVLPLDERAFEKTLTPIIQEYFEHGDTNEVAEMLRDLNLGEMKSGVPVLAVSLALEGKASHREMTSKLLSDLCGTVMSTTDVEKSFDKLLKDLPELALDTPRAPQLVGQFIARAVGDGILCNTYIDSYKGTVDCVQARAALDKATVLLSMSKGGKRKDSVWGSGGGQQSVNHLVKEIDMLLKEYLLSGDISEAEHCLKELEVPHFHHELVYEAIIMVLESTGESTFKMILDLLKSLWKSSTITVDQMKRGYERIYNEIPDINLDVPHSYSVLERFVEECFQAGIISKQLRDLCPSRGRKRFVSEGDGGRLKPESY
inactive: [1] -0.043 | [2] -0.05 | [3] 0.271 | [4] -0.042 | [5] -0.091 | [6] -0.194 | [7] -0.015 | [8] -0.046 | [9] -0.123 | [10] -0.17

PDPK1 (UniProt O15530)
inactive: [1] 0.019 | [2] -0.043 | [4] -0.067 | [5] -0.087 | [6] -0.134 | [7] 0.015 | [8] 0.001 | [9] 0.035 | [10] 0.027
active: [3] -0.346

PCBP1 (UniProt Q15365)
inactive: [1] 0 | [2] -0.017 | [3] -0.005 | [4] 0.058 | [5] -0.058 | [6] -0.118 | [7] -0.006 | [8] -0.003 | [9] 0.023 | [10] 0.039

PISD (UniProt Q9UG56)
inactive: [1] -0.013 | [2] -0.038 | [3] -0.068 | [4] 0.02 | [5] -0.066 | [6] 0.001 | [7] 0.005 | [8] -0.013 | [9] -0.039 | [10] 0.147

PSMD11 (UniProt O00231)
inactive: [1] -0.048 | [2] 0 | [3] 0.086 | [4] 0.076 | [5] 0 | [6] -0.001 | [8] 0.029 | [9] 0.011 | [10] 0.037
active: [7] -0.263

PGM3 isoform 4 (UniProt O95394)
Chain of UniProt O95394 (O95394 whole entry, looked up): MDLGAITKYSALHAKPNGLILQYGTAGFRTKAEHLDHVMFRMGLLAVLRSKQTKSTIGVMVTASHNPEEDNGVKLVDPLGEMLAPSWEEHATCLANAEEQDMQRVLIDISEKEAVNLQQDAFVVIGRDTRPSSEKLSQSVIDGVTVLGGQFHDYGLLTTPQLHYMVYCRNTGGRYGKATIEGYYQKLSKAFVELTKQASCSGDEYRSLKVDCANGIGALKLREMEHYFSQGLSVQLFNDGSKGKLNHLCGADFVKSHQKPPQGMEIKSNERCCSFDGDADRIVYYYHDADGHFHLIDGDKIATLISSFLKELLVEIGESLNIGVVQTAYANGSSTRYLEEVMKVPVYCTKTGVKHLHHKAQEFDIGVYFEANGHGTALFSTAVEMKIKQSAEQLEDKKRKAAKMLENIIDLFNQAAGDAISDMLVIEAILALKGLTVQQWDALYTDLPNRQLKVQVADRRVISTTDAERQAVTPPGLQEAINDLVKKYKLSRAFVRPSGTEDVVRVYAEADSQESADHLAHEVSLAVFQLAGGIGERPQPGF
inactive: [1] -0.007 | [2] -0.016 | [3] -0.091 | [4] 0.016 | [5] -0.08 | [6] -0.097 | [7] -0.002 | [8] 0.012 | [9] -0.021 | [10] 0.02

POLR2I (UniProt P36954)
active: [3] 0.425
inactive: [1] 0.045 | [2] 0.136 | [4] -0.079 | [5] 0.035 | [6] 0.389 | [7] 0.03 | [8] -0.024 | [9] 0 | [10] 0.324

PSME4 (UniProt Q14997)
Chain of UniProt Q14997 (Q14997 whole entry, looked up): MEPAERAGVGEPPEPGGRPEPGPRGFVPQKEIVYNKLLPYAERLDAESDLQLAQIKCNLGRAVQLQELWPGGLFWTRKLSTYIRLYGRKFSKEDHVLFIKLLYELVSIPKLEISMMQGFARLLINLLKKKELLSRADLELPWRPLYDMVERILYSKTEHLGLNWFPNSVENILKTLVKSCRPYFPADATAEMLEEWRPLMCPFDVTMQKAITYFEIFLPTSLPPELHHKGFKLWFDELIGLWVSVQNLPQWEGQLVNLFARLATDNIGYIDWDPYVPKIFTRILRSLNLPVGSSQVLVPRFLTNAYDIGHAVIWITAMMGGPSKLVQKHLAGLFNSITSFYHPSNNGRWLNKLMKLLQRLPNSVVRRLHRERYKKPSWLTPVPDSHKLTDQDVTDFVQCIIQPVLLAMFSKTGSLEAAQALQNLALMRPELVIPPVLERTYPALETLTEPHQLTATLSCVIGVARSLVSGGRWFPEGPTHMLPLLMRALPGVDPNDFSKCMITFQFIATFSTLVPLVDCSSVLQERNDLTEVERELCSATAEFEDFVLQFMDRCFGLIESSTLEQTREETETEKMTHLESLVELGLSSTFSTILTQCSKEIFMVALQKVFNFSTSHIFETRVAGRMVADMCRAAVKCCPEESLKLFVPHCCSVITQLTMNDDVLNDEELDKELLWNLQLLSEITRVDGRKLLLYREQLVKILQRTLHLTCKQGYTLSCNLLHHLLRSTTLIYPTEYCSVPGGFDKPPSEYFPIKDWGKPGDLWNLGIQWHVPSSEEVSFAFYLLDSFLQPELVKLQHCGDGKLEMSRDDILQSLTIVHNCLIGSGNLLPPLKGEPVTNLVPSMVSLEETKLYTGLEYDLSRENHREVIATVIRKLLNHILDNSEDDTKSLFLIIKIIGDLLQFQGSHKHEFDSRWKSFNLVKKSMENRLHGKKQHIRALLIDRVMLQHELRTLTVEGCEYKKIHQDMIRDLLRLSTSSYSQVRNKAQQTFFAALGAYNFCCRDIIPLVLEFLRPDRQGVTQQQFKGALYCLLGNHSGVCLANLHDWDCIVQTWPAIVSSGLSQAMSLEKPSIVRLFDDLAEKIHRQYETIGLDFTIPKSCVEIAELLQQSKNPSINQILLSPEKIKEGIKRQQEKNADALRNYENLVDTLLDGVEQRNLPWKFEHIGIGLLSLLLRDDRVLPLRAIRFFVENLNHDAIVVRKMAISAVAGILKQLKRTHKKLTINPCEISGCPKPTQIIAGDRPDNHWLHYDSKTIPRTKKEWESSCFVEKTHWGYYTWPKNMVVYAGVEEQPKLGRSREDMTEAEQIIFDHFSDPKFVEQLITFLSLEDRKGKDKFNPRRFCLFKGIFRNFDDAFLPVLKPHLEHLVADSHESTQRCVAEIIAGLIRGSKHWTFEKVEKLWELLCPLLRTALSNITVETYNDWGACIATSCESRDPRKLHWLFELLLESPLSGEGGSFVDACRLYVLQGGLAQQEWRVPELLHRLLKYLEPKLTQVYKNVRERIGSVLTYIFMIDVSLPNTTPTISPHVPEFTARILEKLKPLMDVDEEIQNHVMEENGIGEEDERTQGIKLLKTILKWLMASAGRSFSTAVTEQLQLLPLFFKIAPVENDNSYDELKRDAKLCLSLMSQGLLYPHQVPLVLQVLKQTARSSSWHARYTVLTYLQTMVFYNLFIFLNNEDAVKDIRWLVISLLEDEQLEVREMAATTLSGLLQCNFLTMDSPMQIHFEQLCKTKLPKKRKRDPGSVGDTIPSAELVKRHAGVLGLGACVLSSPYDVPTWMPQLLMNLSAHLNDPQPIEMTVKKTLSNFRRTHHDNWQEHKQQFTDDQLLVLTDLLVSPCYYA
inactive: [1] 0.003 | [2] -0.022 | [3] -0.023 | [4] -0.024 | [5] -0.097 | [6] -0.043 | [8] 0.068 | [9] 0.023 | [10] 0.105
active: [7] 0.271

PRMT3 (UniProt O60678)
inactive: [1] 0 | [2] -0.102 | [3] -0.023 | [4] -0.028 | [5] -0.167 | [6] -0.189 | [7] 0.028 | [8] 0.003 | [9] 0.013 | [10] 0.079

PIGT (UniProt Q969N2)
inactive: [1] -0.016 | [2] 0.01 | [3] -0.009 | [4] 0.022 | [5] -0.067 | [6] -0.089 | [7] 0.002 | [8] 0.045 | [9] 0.018 | [10] 0.01

PRPF38A (UniProt Q8NAV1)
inactive: [1] 0.011 | [2] -0.051 | [4] 0.03 | [5] 0.012 | [6] -0.029 | [7] 0.005 | [8] 0.027 | [9] 0.045 | [10] -0.014
active: [3] -0.237

PIK3C3 (UniProt Q8NEB9)
Chain of UniProt Q8NEB9 (Q8NEB9 whole entry, looked up): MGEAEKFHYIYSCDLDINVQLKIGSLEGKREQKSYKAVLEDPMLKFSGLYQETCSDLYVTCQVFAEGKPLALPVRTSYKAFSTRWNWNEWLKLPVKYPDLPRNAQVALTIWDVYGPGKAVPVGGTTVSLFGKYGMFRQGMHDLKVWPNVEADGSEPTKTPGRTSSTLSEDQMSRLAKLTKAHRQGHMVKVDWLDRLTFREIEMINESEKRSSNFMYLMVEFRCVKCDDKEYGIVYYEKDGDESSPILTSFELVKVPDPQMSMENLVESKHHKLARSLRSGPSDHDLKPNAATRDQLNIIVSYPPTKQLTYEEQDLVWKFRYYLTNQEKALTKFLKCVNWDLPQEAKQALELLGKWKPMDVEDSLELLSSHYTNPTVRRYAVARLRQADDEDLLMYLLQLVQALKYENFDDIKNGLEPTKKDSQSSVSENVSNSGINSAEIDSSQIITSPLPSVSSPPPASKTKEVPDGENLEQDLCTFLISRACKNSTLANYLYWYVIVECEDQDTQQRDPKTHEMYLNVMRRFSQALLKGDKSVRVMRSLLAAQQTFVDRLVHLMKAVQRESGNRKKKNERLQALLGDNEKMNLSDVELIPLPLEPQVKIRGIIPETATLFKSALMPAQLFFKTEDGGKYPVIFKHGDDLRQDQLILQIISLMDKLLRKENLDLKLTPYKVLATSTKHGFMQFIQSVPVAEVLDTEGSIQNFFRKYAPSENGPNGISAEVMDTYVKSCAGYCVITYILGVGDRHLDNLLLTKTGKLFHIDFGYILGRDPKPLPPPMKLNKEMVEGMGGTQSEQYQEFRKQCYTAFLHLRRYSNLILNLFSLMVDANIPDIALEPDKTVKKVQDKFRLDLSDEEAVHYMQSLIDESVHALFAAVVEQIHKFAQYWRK
inactive: [1] -0.012 | [2] -0.005 | [3] 0.058 | [4] 0.082 | [5] 0.002 | [6] -0.003 | [7] 0.035 | [8] 0.14 | [9] -0.021 | [10] 0.013

PPP2R5E (UniProt Q16537)
Chain of UniProt Q16537 (Q16537 whole entry, looked up): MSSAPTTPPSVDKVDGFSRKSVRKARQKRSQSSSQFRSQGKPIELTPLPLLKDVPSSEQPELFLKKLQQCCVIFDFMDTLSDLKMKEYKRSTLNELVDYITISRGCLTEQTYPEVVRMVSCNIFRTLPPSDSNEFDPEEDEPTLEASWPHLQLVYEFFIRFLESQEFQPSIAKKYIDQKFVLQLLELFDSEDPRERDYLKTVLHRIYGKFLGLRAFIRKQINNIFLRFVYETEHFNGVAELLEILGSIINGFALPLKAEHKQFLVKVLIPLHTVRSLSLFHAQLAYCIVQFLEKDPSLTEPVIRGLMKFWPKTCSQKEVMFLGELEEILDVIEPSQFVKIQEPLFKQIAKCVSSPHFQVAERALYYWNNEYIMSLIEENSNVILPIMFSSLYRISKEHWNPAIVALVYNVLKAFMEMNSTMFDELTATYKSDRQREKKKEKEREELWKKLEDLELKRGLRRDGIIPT
inactive: [1] -0.01 | [2] -0.001 | [3] -0.033 | [4] -0.029 | [5] -0.046 | [6] -0.144 | [7] 0.019 | [8] 0.015 | [9] 0.028 | [10] 0.136

PPIL1 (UniProt Q9Y3C6)
active: [3] 0.225
inactive: [1] -0.046 | [2] -0.011 | [4] -0.02 | [5] -0.038 | [6] 0.08 | [7] 0.09 | [8] 0.082 | [9] 0.004 | [10] 0.172

PDE2A (UniProt O00408)
inactive: [1] 0.083 | [2] 0.026 | [3] -0.001 | [4] 0.12 | [5] -0.082 | [6] 0.014 | [7] -0.009 | [8] -0.007 | [9] -0.064 | [10] 0.043

PPP2R5C isoform 5 (UniProt Q13362)
Chain of UniProt Q13362 (Q13362 whole entry, looked up): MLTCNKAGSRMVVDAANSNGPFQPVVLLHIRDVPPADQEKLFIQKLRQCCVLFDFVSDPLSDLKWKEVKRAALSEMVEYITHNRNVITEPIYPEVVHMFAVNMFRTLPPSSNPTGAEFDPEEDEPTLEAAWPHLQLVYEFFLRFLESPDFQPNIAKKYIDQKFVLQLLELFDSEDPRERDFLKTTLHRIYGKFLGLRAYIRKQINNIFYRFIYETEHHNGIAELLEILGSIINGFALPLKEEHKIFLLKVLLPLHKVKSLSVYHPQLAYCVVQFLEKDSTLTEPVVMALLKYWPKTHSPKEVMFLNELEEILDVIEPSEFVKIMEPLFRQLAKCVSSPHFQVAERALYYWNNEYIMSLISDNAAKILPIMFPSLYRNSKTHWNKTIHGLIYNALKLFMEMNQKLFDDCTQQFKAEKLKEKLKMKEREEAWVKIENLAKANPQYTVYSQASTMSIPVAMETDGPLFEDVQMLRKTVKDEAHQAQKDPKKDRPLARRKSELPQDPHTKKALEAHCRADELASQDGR
inactive: [1] -0.023 | [2] 0.041 | [3] -0.059 | [4] -0.044 | [5] -0.072 | [6] -0.061 | [7] 0.031 | [8] 0.011 | [9] 0.005 | [10] -0.018
